In the library only some 3.3% were active in any assay of this set; here they are far more common.
DNA Pol III inh – DNA polymerase III holoenzyme inhibition; reconstituted DNA polymerase III holoenzyme replication, biochemical; Potency, µM (top dose mostly 57.1 µM), for inactives: at the highest dose activity change, negative = inhibition; 0.25% of 71,000 active; AID 603; further: potency means the concentration at half of the fitted maximal effect; on the % scale 0 is the no-effect control and ±100 the full control effect
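Reconstituted *E. coli* holoenzyme (0.35 nM Pol III, 1 nM beta, 154 nM SSB, 2 nM primase) was preincubated with compound for 15 min at RT. Synthesis on 1.4 nM ssM13Gori ran 35 min, then was stopped with PicoGreen/EDTA and read as dsDNA fluorescence.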
15-hLO inh – inhibitors of human 15-lipoxygenase (ALOX15); P16050; purified 15hLO-1, xylenol orange hydroperoxide absorbance; Potency, µM (titrated, usually from 57.1 µM), for the others: at the highest dose activity change, negative = inhibition, hits mostly inhibitors; 1.4% of 74,000 active; further: potency means the concentration at half of the fitted maximal effect; on the % scale 0 is the no-effect control and ±100 the full control effect; nearly all actives have a fitted effect of over 55% in size
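Purified human 15hLO-1 (40 nM) in 25 mM Hepes pH 7.5, 0.01% Triton X-100, preincubated 15 min RT with compound, then 50 uM arachidonic acid for 6 min. Hydroperoxide read by ferrous/xylenol orange, 30 min; 573/405 nm absorbance ratio gave progress.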
Hsp90 Hop PPI – changes Hsp90-Hop TPR2A binding signal, up or down; AID 595; AlphaScreen TPR2A-His6 binding biotin-Hsp90 C-terminal peptide; 0.44% of 71,000 active; Potency, µM (doses to about 57 µM), inactives show top-dose activity change, negative = inhibition; active means well fitted curve in either direction with a large enough effect; inconclusive means small, poorly fitted or top-dose-only effect, or another doubt; further: potency means the concentration at half of the fitted maximal effect; on the % scale 0 is the no-effect control and ±100 the full control effect
Tau filament bind – binds recombinant human tau filaments; 2% of 71,000 active; P10636; AID 596; recombinant tau filaments, thioflavin S fluorescence, 15 h; filaments grown with octadecylsulfate alongside compound; Potency, µM (doses to about 57.1 µM), inactives show top-dose activity change, negative = inhibition;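 further: potency means the concentration at half of the fitted maximal effect; on the % scale 0 is the no-effect control and ±100 the full control effect; actives lower thioflavin S fluorescence by blocking filaments or displacing dye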
Target sequence (P10636 whole entry, looked up): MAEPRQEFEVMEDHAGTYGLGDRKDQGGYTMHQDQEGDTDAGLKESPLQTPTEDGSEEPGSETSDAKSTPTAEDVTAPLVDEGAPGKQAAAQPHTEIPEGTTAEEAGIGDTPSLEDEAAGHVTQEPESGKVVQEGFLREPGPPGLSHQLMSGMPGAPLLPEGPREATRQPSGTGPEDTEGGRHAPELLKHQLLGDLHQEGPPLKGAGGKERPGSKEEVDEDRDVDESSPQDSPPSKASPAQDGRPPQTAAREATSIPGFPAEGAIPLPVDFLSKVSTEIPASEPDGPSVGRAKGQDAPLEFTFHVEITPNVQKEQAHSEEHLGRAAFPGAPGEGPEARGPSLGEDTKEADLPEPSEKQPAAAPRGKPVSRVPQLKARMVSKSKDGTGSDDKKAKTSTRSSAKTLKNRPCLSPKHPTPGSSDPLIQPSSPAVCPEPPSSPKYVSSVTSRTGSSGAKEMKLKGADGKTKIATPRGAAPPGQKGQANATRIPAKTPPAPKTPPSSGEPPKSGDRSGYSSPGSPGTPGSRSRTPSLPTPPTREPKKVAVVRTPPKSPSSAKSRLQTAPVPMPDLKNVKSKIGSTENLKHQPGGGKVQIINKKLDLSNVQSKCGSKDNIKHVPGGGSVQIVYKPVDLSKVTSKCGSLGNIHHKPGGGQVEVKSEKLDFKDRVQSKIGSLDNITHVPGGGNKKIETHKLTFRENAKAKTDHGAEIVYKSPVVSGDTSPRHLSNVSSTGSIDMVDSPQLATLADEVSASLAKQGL
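Assay mix: 1 uM His-tagged tau, 30 uM sodium octadecylsulfate, thioflavine S dye in HEPES/NaCl/DTT buffer. Compound is added prior to the inducer. Fluorescence after 15 h at 37 C.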
TsaE inh – displaces an ADP probe from E. coli YjeE (TsaE); P0AF67; purified YjeE enzyme, qHTS inhibition assay; Potency, µM; 0.05% of 71,000 active; AID 605
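Fluorescence polarization of a BODIPY Texas Red–ADP probe (2 uM) bound to purified YjeE (10 uM) was read after 15 min room-temperature incubation with compounds. Loss of polarization marks inhibitors; ADP serves as titrated control.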
Numbers without * were called inactive; i = inactive; ? = inconclusive; . = no result shown; [ ] = dose if it differs, or a comment. Unless noted, the call rests on the fitted dose curve; in most records, active means well fitted curve in the direction sought with a large enough effect; inconclusive means small, poorly fitted or top-dose-only effect, or another doubt; inactive means no such curve, though single readings can be large; an effect the other way counts as inactive or inconclusive.

SMILES | DNA Pol III inh | 15-hLO inh | Hsp90 Hop PPI | Tau filament bind | TsaE inh
CN(C)c1ccc(-c2ccc3ncnc(N(C)Cc4ccco4)c3c2)cc1 | -4% | -19% | 6% | 20µM* | i
N#Cc1cccc(-c2nc(NCCN3CCOCC3)c3ccccc3n2)c1 | -5% | -1% | -4% | 32% | i
COc1ccccc1-c1nccc(NCc2cccs2)n1 | -11% | 10µM* | 1% | -23% | i
C/C(N)=C(/C#N)C(=O)CSc1nnc(Nc2cccc(C)c2C)s1 | -2% | -17% | -5% | -4% | i
COc1ccc(-c2coc3ccc(O[C@@H]4O[C@@H](COC(C)=O)[C@@H](OC(C)=O)[C@@H](OC(C)=O)[C@H]4OC(C)=O)cc3c2=O)cc1 | 1% | . | 5% | ? | i
CCOC(=O)C1CCN(Cc2ccccc2C(F)(F)F)CC1 | -2% | -6% | 0% | -8% | i
Cc1ccc(-n2nc(-c3ccc(N)cc3)cc2N)cc1 | 6% | -2% | -3%[2.3 µM] | 7.9µM* | i
Nc1ccn([C@H]2O[C@H](CO)[C@@H]3[O][Sn]([c]4ccccc4)([c]4ccccc4)[O][C@H]32)c(=O)n1 | 4%[11.4 µM] | -2%[11.4 µM] | -1%[11 µM] | -5%[11.4 µM] | i
O=c1cc(-c2ccccc2)oc2cc(O)c(O)cc12 | . | 16µM* | . | . | .
CCN(CC)c1nc2ccccc2nc1C(C#N)C(=O)NCCc1ccccc1 (stereo not drawn) | -3% | -4% | 9% | 444% | i
CCOC(=O)C[C@@H](C(=O)OCC)[C@@H]1CCCCC1=O | . | 0%[11.4 µM] | . | . | .
CCc1ccc(NC(=O)NCCN2CCc3ccccc3C2)cc1 | 4% | ? | -7% | 13µM* | i
O=C(N1CCOCC1)N1CCN(Cc2ccccc2)CC1 | -7% | -10% | -3% | 9% | i
CC(C)(C)N=C1NC(=NC(C)(C)C)c2ccccc21 | -13% | 0% | -1% | 2.5µM* | i
O=C1[C@H]2[C@H]3[C@H](O)[C@H](O)C/C(=N/OCc4ccccc4)[C@@H]3CC[C@@H]2C(=O)N1C[C@@H]1CCCO1 | . | 6%[11.4 µM] | . | . | .
N#Cc1c(N)nc(SCC(=O)OCc2ccccc2)c(C#N)c1-c1ccco1 | -7% | 16µM* | 1% | 3% | i
COc1ccccc1NC(=O)N1CCN(c2cccc(C(F)(F)F)c2)CC1 | -7% | 40µM* | ? | 2% | i
CC(O)CCCCCCC/C=C/C=C/C(N)=O (stereo not drawn) | . | 7%[11.4 µM] | . | . | .
CC(=O)c1c(OC(=O)c2ccco2)c2ccccc2n1C | -3% | 25µM* | -3% | 8% | i
Nc1cc(-c2ccccc2)ccc1O | -4% | 7.9µM* | -9% | 25µM* | i
CCOc1ccc2c(ccc(/C=C\c3cc(C)c4cccnc4c3O)[n+]2C)c1 | 3.2µM* | 69%[11.4 µM] | ? | 0.63µM* | i
CCCCCSc1nnc(-c2cc(Br)ccc2N)c(=O)[nH]1 | -8% | -8% | -4% | 10µM* | i
NC(N)=NC(N)=Nc1c(F)c(F)c(F)c(F)c1F | -8%[11.4 µM] | 1%[11.4 µM] | -3%[11 µM] | 8%[11.4 µM] | i
NC(=O)c1sc2nc3c(c(-c4ccco4)c2c1N)CCC3 | -4% | -23% | -6% | 16µM* | i
N#C/C(=C\c1ccc(O)c(O)c1)C(=O)c1ccc(O)c(O)c1 | ? | 4µM* | ? | 3% | i
CCCCNc1nc(C)nc2c1nc(-c1ccccc1)n2CC1CCN(C)CC1 | -8% | 1% | -2% | 2% | i
CCN(CC)c1nc2ccccc2nc1C(C#N)C(=O)NCCCOC (stereo not drawn) | -9% | -18% | 0% | 7.9µM* | i
CC(Oc1ccc(Br)cc1)C(=O)NCc1cccnc1 (stereo not drawn) | . | -10% | . | . | .
NC(=O)c1ncn([C@@H]2O[C@@H](CO)[C@@H](O)[C@H]2O)n1 | -5% | . | 1% | -6% | i

Screening data as filed in PubChem BioAssay.
